# Compound activity: PubChem BioAssay, National Center for Advancing Translational Sciences (NCATS)
# Rows were chosen to be rich in hits. Some 11% of all compounds tested hit in one or more screens of this group.
# NS1 function inh: influenza NS1 inhibition; Potency, µM (highest dose often 46.1 µM), for inactives: at the top dose activity, positive = more growth; actives 0.4% (n = 270,000); AID 2326; calls by dose curve; also: actives are rising curves; nearly all actives have a fitted effect of over 50% in size
#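 Compounds were scored for reversing the slow growth caused by influenza A NS1 in S. cerevisiae, measured by optical density at 600 nm. Assay medium contained 2% galactose at pH 6.0; NS1-free yeast of the same strain were the positive control.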
# AMA1-RON2 inh: inhibitors of Plasmodium falciparum AMA1-RON2 interaction | AlphaScreen AMA1-biotinylated RON2 peptide binding | Potency, µM (titrated, usually from 58.2 µM), for inactives: at the highest dose activity change, negative = inhibition, hits mostly inhibitors | actives 0.2% (n = 360,000) | AID 720542;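 also: 0% = vehicle wells and -100% = peptide control; nearly all actives have a fitted effect of over 45% in size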
#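 AMA1 (3D7) with his tag at 25 nM final met compounds first, then biotinylated RON2 peptide at 25 nM; detection used donor plus acceptor beads, 10 µg/mL apiece, read by AlphaScreen after 30 min at room temperature.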
# Pf growth 96h: P. falciparum growth inhibition at 96 hour, primary screen for plastid delayed-death inhibitors. actives 6.9% (n = 320,000). P. falciparum luciferase reporter growth, 96 h. AID 504834. Potency, µM (highest dose often 28.7 µM), for the others: at the highest dose activity change, negative = inhibition, hits mostly inhibitors; also: % is scaled to controls: 0 for no effect and ±100 for the full control effect
#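 Cell-based qHTS: luciferase-tagged P. falciparum in erythrocytes (2% hematocrit, 0.05% parasitemia final) incubated with compounds for 96 hours, 37 C, 5% CO2; luciferase detection reagent then added and luminescence measured.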
# Pf growth 48h: P. falciparum growth inhibition at 48 hours (one generation); P. falciparum luciferase growth in erythrocytes, 48 h; Potency, µM (titrated, usually from 28.7 µM), inactives show at the highest dose activity change, negative = inhibition, hits mostly inhibitors; AID 504832; actives 5.9% (n = 310,000); also: % is scaled to controls: 0 for no effect and ±100 for the full control effect
#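 Parasite viability was followed by luminescence of a genomically integrated firefly luciferase. Cultures held 0.1% parasitemia at 2% hematocrit (final), incubated under 5% CO2 at 37 C.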
# Sm TGR block: blocks Schistosoma mansoni thioredoxin glutathione reductase; purified TGR, DTNB reduction, TNB absorbance 405 nm; Potency, µM (doses to about 114 µM), for inactives: at the top dose activity change, negative = inhibition, actives largely listed as inhibitors; Q962Y6; actives 3% (n = 360,000); also: % is scaled to controls: 0 for no effect and ±100 for the full control effect; nearly all actives have a fitted effect of over 60% in size
#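 First, TGR (20 nM dispensed) and NADPH were mixed with compound. Second, a 15 min room-temperature incubation followed. Third, further NADPH and then DTNB were added to start the reaction. Finally, TNB absorbance was monitored kinetically.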
# * marks the source's active call; other numbers are inactive results; u = inconclusive; x = no result given; [ ] = dose if it differs, or a comment. Unless noted, calls follow the shape of the dose curve; as a rule, active = well fitted curve in the direction sought with a large enough effect; inconclusive = small, poorly fitted or top-dose-only effect, or another doubt; inactive = no such curve, though single readings can be large; an effect the other way counts as inactive or inconclusive. Potency is read from the fitted curve at half-maximal effect.
SMILES,NS1 function inh,AMA1-RON2 inh,Pf growth 96h,Pf growth 48h,Sm TGR block
COc1ccc(-c2cc(C(F)(F)F)nc(N3CCOCC3)n2)cc1OC,-34%,12%,u,u,6%
COc1nnc(-c2ccc(N3CCCCC3)c(NC(=O)COc3ccccc3)c2)c2ccccc12,x,8%,x,x,x
CCn1c(NC(=S)Nc2ccccc2)nc2ccccc21,-16%,58%,3.3µM*,u,-34%
CC(C)N(C(=O)CSc1nnc(-c2cc3ccccc3cc2O)n1Cc1ccco1)C(C)C,13%,22%,35%,2.1µM*,u
Cn1c(SCc2cc(=O)n3cc(Br)ccc3n2)nnc1C1COc2ccccc2O1 (stereo not given),-33%,2%,32%,x,3%[11.4 µM]
CC(=O)c1ccccc1NC(=O)COc1ccc(N(C)S(=O)(=O)c2ccc(C)c(C)c2)cc1,x,4%,12µM*,10µM*,-1%
N#CC(C#N)=C1C=CC=CN1/C(=C\c1ccccc1Cl)C(=O)c1ccccc1,-29%,-8%,-1%,-11%,0.28µM*
COc1ccccc1NS(=O)(=O)c1cc(C(=O)N2CCCC2)ccc1F,x,0%,u,3.3µM*,1%
CCOC(=O)C1(C)/C(=N/Nc2ccc(Cl)cc2)C(=O)C(=O)N1c1ccccc1 (stereo not given),-50%,3%,x,8%,50µM*
CN1C/C(=C/c2ccccc2[N+](=O)[O-])C(=O)/C(=C\c2ccccc2[N+](=O)[O-])C1,x,-1%,x,x,x
COc1ccc(OCC#CCN2CCNCC2)cc1,-9%,-29%,1.9µM*,16%,-26%
CCn1c(=O)c(=O)n(CC)c2cc(N3CCCCC3)c(NC(=O)c3ccc(OC)c(OC)c3)cc21,x,x,x,x,7%
COc1cccc(N2CCN(c3ccc4nnc(CCC(=O)Nc5ccccn5)n4n3)CC2)c1,1%,-9%,u,-23%,-2%
O=[N+]([O-])c1ccccc1S(=O)(=O)N1CCCCC1,12%,-1%,0%,25%,-22%
CCOC(=O)[C@@H]1[C@H]2COc3ccc(Br)cc3[C@H]2N2C(=O)N(c3cccc(F)c3)C(=O)[C@]12C,-2%,-19%,13µM*,u,19%
Cc1ccc(C)c(NC(=S)N(CCc2ccncc2)C(C)C)c1,x,-6%,21%,-18%,0%
Cc1ccccc1CNC(=O)C(=O)NCCC1CCCCN1S(=O)(=O)c1cccs1 (stereo not given),x,u,12µM*,u,-2%
O=c1cc(N2CCCCCC2)[nH]c(=O)n1-c1ccccc1Cl,x,9%,-3%,6%,1%
COc1ccc(Cl)cc1NC(=O)Cn1nnc(C(=O)NCc2cccs2)c1N,x,x,x,x,0%
CN(C)c1ccc(-c2cccc(C3CC=CC4C3C(=O)N(Cc3ccccc3)C4c3ccc4ccccc4c3)c2)cc1 (stereo not given),-1%,-16%,u,9.3µM*,-27%
COC(=O)C1=C(c2ccccc2OCc2ccccc2)C[C@@H]2CC[C@H]1N2C(=O)NCc1cccc(F)c1,x,-3%,u,9.3µM*,3%
Cn1cncc1C#Cc1c(C=O)n(C)c2ccccc12,x,11%,u,12µM*,-31%
CCCNC(=O)c1cccc(Cn2nc(C)c(Br)c2C)c1,-67%,0%,2%,-14%,17%
COC(=O)CCN(c1ccccc1)S(=O)(=O)c1cc(-c2cc(C)no2)ccc1OC,-14%,5%,10µM*,u,2%
CCOC(=O)c1ccc(NC(=O)C2(c3ccc(OC)cc3)CCCC2)cc1,-3%,10%,u,5.9µM*,5%
SMILES,NS1 function inh,AMA1-RON2 inh,Pf growth 96h,Pf growth 48h,Sm TGR block
NC(=O)C1CCN(C2=C(NS(=O)(=O)c3ccc(Cl)cc3)C(=O)c3ccccc3C2=O)CC1,-1%,u,-6%,u,11µM*
CNC(=O)C1CCC(Cn2c(=O)c3sccc3n(CC(=O)NCc3ccccc3)c2=O)CC1 (stereo not given),x,x,x,x,-3%
O=C(O)[C@H](O)[C@@H](O)[C@H](O)[C@H](O)CO,x,x,-5%,-8%,x
O=C(Cn1ncc2c3ccccc3n(Cc3ccc(Cl)cc3)c2c1=O)N1CCCCCC1,x,x,x,x,-1%
CC(C)[C@H]1C(=O)N2CCC[C@H]2[C@]2(O)O[C@](NC(=O)[C@@H]3C=C4c5cccc6[nH]cc(c56)C[C@H]4N(C)C3)(C(C)C)C(=O)N12,u,32%,7.4µM*,5.9µM*,7.9µM*
Cc1nc(-c2cccc(NC(=O)c3cccs3)c2)cs1,-24%,25%,u,u,0%
COc1ccc(CN(C)CC(=O)Nc2ccccc2-c2ccccc2)c(OC)c1,x,1%,u,10µM*,3%
CCC(C)(C)n1nnnc1C(c1ccc(OC)c(OC)c1)N1CCN(c2cccc(OC)c2)CC1 (stereo not given),-2%,-8%,41%,7.4µM*,u
Cc1cc(C)cc(NC(=O)c2cc(C)n(Cc3cccs3)c2C)c1,3%,-7%,117%,138%,40µM*
Cc1ccc(-n2nc3c(=O)n(CCCC(=O)NCc4ccc(F)cc4)nc(C)c3c2C)cc1,-2%,10%,13%,8.3µM*,2%
Cc1cc(C)c2[nH]c(=O)c(C(c3nnnn3Cc3ccc4c(c3)OCO4)N3CCC(C)CC3)cc2c1 (stereo not given),-12%,14%,x,13µM*,-34%
COC(=O)C1=C(c2ccc(C(C)=O)cc2)C[C@@H]2CC[C@H]1N2C(=O)NC1CC1,x,-3%,14%,-5%,u
CCN1/C(=C/c2cc[n+](C)cc2)C=Cc2cc(C)ccc21,15%,-3%,-26%,0.74µM*,-2%
COc1ccc(CN2C(=O)NC(=O)/C(=C\c3cc(OC)c(OC)c(OC)c3)C2=O)cc1,x,3%,-3%,3%,13µM*
CCOC(=O)c1cc(-c2cccc(O)c2)oc1C,x,-12%,x,x,x
CCCNC(=O)c1c(C)cc(=O)oc1C,13%,-5%,6.6µM*,33%,0%
Cc1ccc(C)c(S(=O)(=O)N2CCCC2CNC(=O)C(=O)NC2CCCC2)c1 (stereo not given),x,16%,-13%,u,2%
CCCN1C(=O)S/C(=C\c2ccc(N3CCOCC3)cc2C)C1=O,5µM*,x,157%,167%,2%
Cc1cc(C)cc(N(CC(=O)NCc2ccc(F)cc2)C(=O)CCC(=O)Nc2ccccn2)c1,u,-2%,-3%,13µM*,8%
COc1ccc(S(=O)(=O)NCC(c2cccnc2)N2CCN(c3ccccc3)CC2)cc1C (stereo not given),-64%,-13%,u,x,u
Cc1ccc2nc(SCC(=O)Nc3ccc(C(N)=O)cc3)[nH]c2c1,u,-18%,u,-20%,25%
